For some assays here: Entries with a potency or affinity are not part of this list.
Experiments:
Parameters in all cases: scale not given: direction of the effect not stated beside the values
[1] = target: Protein translocase subunit SecA (Escherichia coli (strain K12)) (UniProt P10408); experiment: Assay to Identify E. coli SecA ATPase Inhibitors; format: functional; conditions: 30 µM
[2] = target: T1, Ubiquitin-activating enzyme e1, putative (Leishmania donovani (strain BPK282A1)) (UniProt E9BSI1); experiment: Leishmania donovani Ubiquitin Activating Enzyme (LdE1); format: functional; conditions: 30 µM
T1 sequence (whole entry): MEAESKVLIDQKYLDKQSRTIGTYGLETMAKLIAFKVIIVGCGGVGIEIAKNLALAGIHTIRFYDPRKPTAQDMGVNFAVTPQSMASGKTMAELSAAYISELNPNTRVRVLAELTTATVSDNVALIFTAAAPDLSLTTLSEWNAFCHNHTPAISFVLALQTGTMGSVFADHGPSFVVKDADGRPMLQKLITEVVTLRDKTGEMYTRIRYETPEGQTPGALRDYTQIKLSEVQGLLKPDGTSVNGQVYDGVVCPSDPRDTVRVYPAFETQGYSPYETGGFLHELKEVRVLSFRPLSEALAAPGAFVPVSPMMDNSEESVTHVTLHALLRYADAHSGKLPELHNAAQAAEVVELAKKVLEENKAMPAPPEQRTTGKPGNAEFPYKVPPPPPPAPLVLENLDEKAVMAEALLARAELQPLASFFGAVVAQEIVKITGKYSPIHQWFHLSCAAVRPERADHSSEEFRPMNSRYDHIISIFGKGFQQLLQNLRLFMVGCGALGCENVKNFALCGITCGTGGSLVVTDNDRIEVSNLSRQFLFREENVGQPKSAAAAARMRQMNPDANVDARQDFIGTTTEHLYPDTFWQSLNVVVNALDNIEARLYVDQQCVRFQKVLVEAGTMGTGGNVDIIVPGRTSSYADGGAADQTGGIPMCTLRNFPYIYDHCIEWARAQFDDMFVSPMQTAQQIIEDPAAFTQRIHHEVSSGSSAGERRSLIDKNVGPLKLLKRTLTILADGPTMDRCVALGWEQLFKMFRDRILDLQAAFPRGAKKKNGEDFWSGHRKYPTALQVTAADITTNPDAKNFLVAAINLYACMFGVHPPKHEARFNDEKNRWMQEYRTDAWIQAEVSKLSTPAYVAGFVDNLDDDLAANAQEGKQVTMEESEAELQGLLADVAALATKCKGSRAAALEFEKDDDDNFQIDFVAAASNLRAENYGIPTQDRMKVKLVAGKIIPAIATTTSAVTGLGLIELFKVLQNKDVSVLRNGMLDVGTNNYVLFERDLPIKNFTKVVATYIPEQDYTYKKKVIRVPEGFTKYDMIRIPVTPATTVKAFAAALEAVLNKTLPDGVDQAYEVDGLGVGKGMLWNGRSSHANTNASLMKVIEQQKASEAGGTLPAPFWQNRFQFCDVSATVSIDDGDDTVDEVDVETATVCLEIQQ

[3] = target: T2, Aspartate--tRNA(Asp/Asn) ligase (Mycobacterium tuberculosis (strain ATCC 25618 / H37Rv)) (UniProt P9WFW3); experiment: Assay for Asp RNA synthetase-1 from Mycobacterium tuberculosis; format: functional; conditions: 30 µM; note: in the data most compounds retested in dose-response had high values
T2 sequence (whole entry): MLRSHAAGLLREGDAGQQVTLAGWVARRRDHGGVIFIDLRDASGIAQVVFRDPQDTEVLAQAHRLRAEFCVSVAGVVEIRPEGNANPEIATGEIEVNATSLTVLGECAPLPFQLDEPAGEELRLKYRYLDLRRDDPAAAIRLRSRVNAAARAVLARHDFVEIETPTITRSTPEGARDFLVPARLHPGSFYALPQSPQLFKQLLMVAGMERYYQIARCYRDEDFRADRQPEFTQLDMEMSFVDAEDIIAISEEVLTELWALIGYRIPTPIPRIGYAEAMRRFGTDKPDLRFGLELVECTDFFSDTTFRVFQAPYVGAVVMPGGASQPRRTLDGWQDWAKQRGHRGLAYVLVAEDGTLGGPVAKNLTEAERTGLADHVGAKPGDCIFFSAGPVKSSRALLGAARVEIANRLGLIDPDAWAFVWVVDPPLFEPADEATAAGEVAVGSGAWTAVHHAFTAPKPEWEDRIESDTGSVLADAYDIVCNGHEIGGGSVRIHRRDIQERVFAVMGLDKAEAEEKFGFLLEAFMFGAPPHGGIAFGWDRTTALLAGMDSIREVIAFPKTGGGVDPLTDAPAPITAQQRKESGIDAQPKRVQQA

[4] = target: Sialic acid-binding Ig-like lectin 9 (Homo sapiens) (UniProt Q9Y336); experiment: Hs-Siglec9 ALPHAscreen SOP 20170721; conditions: 10 µM
Sialic acid-binding Ig-like lectin 9 (Homo sapiens), sequence (Q9Y336 whole entry): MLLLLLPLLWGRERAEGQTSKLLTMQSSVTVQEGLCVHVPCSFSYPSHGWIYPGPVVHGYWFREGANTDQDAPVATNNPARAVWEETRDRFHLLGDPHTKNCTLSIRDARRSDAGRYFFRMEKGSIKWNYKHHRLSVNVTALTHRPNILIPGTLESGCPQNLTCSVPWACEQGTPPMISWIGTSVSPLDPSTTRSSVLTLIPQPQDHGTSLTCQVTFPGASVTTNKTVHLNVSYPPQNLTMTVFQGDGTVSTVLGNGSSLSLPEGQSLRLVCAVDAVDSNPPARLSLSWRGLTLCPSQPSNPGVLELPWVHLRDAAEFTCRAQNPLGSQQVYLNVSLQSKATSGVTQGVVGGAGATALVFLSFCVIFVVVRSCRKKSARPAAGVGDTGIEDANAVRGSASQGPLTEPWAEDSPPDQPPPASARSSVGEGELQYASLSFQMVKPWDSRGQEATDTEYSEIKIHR

[5] = test system: Trypanosoma cruzi; experiment: Trypanosoma cruzi phosphomannomutase and mannose-1-phosphate guanylyltransferase assay; format: functional; conditions: 10 µM
[6] = target: T3, Arginase-2, mitochondrial (Homo sapiens) (UniProt P78540); experiment: in vitro enzyme assay to detect the production of urea directly proportional to the activity of Arginase II; format: functional; conditions: 33.3 µM; note: in the data most compounds retested in dose-response had high values
T3 sequence (whole entry): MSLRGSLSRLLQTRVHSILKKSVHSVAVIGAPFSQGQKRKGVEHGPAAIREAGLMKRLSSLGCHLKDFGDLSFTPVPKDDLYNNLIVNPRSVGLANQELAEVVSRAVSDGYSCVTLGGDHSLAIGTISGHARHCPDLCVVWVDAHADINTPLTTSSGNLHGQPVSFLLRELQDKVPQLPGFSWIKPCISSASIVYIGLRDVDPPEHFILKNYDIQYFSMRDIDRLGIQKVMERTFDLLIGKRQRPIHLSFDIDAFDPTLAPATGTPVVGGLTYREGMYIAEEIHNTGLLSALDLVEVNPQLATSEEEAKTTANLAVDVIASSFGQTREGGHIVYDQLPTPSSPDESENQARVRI

[7] = target: T4, Proteasome subunit beta (Trypanosoma cruzi) (UniProt O96673); experiment: Trypanosoma cruzi proteasome chymotrypsin-like activity (TcProtChymo) assay.; note: in the data most compounds retested in dose-response had high values; format: functional; conditions: 9.37 µM
T4 sequence (whole entry): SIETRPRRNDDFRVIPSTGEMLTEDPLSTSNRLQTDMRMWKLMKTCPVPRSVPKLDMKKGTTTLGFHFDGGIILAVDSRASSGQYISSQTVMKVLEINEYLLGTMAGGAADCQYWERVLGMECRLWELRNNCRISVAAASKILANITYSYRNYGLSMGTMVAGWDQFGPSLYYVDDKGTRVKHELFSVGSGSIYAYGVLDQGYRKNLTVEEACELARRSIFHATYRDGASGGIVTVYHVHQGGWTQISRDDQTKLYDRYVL

[8] = species on record: Homo sapiens; experiment: To identify inhibition of the IFN signalling (Jak-Stat) pathway via expression of an eGFP reporter gene under the control of an IFN-stimulated response element (ISRE) containing MxA promoter.; format: functional; conditions: 30 µM
[9] = target: Shiga toxin 2 (Escherichia coli O157:H7) (UniProt P09385+P09386); experiment: E. coli 0.157:H7 Shiga Toxin SOP - stx2 screening assay; format: functional; conditions: 30 µM
[10] = target: T5, Tyrosyl-tRNA synthetase, putative (Trypanosoma cruzi (strain CL Brener)) (UniProt Q4DSP6); experiment: Trypanosoma cruzi tyrosyl tRNA synthetase (TcYRS) _High Tyrosine SOP; format: functional; conditions: 30 µM; note: in the data most compounds retested in dose-response had high values
T5 sequence (whole entry): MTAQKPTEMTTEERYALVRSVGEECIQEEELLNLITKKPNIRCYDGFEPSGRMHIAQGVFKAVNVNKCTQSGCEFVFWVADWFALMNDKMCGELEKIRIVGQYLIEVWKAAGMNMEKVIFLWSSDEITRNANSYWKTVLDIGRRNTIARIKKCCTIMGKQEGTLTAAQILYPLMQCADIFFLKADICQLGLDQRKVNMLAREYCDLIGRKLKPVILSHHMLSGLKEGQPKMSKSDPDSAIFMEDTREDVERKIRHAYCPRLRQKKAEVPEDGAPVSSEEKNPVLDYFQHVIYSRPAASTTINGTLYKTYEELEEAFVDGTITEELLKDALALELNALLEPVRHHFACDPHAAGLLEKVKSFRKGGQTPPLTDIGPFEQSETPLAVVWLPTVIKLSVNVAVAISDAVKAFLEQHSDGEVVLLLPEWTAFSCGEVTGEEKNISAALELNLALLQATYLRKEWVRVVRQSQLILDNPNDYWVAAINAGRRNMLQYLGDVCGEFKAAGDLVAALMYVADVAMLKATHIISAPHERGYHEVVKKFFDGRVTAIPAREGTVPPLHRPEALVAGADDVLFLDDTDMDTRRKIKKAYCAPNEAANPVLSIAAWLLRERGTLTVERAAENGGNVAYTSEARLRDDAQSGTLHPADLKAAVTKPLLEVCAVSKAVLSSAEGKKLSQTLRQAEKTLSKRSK

[11] = target: T5, Tyrosyl-tRNA synthetase, putative (Trypanosoma cruzi (strain CL Brener)); experiment: Trypanosoma cruzi tyrosyl tRNA synthetase (TcYRS) SOP; format: functional; conditions: 30 µM
[12] = target: Chromo domain-containing protein 1 (Saccharomyces cerevisiae (strain ATCC 204508 / S288c) (Baker's yeast)) (UniProt P32657); experiment: ScCHD-1 Enzyme Inhibition Assay; format: functional; conditions: 30 µM; note: in the data most compounds retested in dose-response had high values
Chromo domain-containing protein 1 (Saccharomyces cerevisiae (strain ATCC 204508 / S288c) (Baker's yeast)), sequence (P32657 whole entry, the tested form may be a part): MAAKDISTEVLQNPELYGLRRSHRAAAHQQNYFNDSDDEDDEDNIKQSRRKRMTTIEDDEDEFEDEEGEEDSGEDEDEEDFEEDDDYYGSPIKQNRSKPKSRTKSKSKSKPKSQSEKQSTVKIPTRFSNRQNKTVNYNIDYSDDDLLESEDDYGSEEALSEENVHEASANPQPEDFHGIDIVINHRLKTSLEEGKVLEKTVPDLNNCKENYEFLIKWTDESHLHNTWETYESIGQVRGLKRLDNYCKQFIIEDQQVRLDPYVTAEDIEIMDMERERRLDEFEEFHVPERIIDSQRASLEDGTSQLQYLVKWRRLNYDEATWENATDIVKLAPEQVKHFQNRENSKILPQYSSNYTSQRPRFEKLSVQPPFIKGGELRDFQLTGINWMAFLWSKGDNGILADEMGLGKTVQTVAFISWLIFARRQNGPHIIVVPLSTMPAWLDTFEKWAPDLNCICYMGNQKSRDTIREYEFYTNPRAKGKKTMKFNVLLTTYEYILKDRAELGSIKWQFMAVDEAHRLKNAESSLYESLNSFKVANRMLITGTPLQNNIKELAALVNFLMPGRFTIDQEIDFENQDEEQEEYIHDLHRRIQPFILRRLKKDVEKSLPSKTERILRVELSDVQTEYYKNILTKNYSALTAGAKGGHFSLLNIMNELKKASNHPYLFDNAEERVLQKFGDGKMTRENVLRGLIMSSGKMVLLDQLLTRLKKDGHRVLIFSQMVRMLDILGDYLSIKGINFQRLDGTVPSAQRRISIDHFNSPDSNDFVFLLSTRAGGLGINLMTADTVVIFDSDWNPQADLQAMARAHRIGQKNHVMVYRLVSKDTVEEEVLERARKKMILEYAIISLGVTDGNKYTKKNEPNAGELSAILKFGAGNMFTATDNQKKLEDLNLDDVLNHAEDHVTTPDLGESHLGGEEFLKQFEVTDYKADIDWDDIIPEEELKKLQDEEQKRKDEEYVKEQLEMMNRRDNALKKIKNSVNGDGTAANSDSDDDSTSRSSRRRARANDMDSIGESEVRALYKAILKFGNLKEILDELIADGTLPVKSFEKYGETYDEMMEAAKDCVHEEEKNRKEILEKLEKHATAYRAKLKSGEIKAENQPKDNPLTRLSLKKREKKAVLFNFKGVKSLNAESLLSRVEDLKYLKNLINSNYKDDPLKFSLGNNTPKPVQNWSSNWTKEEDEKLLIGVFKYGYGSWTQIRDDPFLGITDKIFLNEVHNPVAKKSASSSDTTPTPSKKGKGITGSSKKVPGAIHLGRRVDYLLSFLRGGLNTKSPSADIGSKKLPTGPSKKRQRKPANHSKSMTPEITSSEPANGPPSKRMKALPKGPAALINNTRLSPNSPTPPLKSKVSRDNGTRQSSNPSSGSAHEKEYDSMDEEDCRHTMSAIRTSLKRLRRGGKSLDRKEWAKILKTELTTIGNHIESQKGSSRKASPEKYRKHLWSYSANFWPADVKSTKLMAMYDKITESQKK

Protein translocase subunit SecA (Escherichia coli (strain K12)), sequence (P10408 whole entry): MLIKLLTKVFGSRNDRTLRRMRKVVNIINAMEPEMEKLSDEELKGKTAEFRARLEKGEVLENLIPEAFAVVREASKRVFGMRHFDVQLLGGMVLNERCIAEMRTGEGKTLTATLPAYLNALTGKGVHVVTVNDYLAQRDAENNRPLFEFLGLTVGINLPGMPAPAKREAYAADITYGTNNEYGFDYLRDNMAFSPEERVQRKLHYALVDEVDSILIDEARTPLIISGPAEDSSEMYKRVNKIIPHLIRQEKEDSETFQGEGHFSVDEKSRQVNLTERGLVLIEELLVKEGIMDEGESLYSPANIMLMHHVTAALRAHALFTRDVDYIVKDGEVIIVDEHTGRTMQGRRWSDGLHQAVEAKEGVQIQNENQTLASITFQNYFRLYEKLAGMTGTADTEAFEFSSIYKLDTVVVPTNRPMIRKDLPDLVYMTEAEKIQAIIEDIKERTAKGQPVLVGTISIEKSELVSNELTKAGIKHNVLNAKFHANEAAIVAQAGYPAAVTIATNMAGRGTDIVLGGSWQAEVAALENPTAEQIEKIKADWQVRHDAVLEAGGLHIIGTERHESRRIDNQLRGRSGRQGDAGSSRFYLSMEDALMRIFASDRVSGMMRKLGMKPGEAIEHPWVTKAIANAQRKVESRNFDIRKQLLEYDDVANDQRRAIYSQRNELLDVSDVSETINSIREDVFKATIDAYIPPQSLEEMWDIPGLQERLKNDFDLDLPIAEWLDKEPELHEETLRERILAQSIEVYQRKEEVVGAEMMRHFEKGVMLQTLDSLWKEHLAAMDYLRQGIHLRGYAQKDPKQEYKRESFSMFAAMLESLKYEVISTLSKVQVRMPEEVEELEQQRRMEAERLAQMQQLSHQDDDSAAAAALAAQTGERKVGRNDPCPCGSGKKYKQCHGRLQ

Row | Structure (SMILES) | Percent Effect [1] [%] | Percent Effect [2] [%] | Percent Effect [3] [%] | Percent Effect [4] [%] | Percent Effect [5] [%] | Percent Effect [6] [%] | Percent Effect [7] [%] | Percent Effect [8] [%] | Percent Effect [9] [%] | Percent Effect [10] [%] | Percent Effect [11] [%] | Percent Effect [12] [%]
1 | COCCN1C[C@H]2[C@@H](C1)N(C(=O)COc1ccccc1)CC[C@H]2OC | -3.67 | 3.9 | -1.3 | 0.149 | 5.36 | -4.45 | 19.7 | -1.44 | -14.5 | 5.79 | 15.4 | 36.6
2 | COc1ccc(C(=O)C2CCCN(Cc3ccncc3)C2)c(OC)c1 (stereo not drawn) | -6.33 | 5.41 | -0.276 | 12.6 | 5.33 | 15 | 5.31 | 10.7 | 11 | 5.85 | 12.2 | 83.7
3 | O=C(NCC(F)(F)F)C1=NOC2(CCCNC2)C1 (stereo not drawn) | -8.38 | 3.9 | 1.78 | 4 | -3.21 | -4.86 | 4.15 | -6.57 | 13.8 | 4.74 | 2.56 | -0.335
4 | Cc1noc(C)c1CN1CCO[C@H]2CNC[C@H]21 | -3.48 | 9.09 | 7.37 | -4.93 | -4.19 | -2.02 | 20 | 8.41 | 2.96 | 0.526 | 7.69 | -4.21
5 | CC(=O)N1CCN(Cc2ccccn2)CC2(CC(=O)N(C)C2)C1 (stereo not drawn) | -0.0517 | -29.9 | -4.78 | 4 | 0.938 | -1.37 | 3.35 | -20.2 | 2.99 | 6.76 | 7.5 | -1.54
6 | c1cnc(N2CCC3(CCN(CC4CCOC4)C3)CC2)nc1 (stereo not drawn) | -3.76 | 6.49 | 8.74 | -2.65 | -2.63 | 0.405 | 10.2 | 0.479 | -3.12 | 2.63 | 7.69 | -4.21
7 | c1ccc(CN2CCC3(CC2)CCN(Cc2cccs2)C3)nc1 | -3.68 | 11.7 | 1.23 | -8.25 | -1.31 | -0.457 | 6.61 | -11.1 | -13.1 | 8.7 | -12.5 | -12
8 | COc1cccc([C@@H]2CCN(Cc3ccc4ccccc4n3)C[C@H]2O)c1 | -6.38 | 5.41 | -2.79 | 14.7 | 4.56 | 18.5 | 9.76 | 1.68 | -2.3 | 7.98 | 19.5 | -2.92
9 | O=C1N(Cc2cccnc2)CCC12CCCNC2 (stereo not drawn) | -3.76 | 16.9 | 2.62 | -3.98 | -3.19 | 0.913 | 20 | 34 | 7.06 | 1.93 | 2.5 | -10.7
10 | CCn1nc(C)c(CNC(=O)c2cn(CC3CCCO3)nn2)c1C (stereo not drawn) |  |  | -4.13 |  |  |  |  |  |  |  |  | 
11 | Cc1noc(C)c1CN1CC[C@H]2OCC[C@@]2(C(=O)N2CCCO2)C1 | -4.42 | 6.49 | 6.12 | -7.21 | -3.6 | 3.24 | 16.5 | -11.1 | -3.97 | 11.1 | 10.3 | 3.94
12 | NC(=O)CN1CCCN(C(=O)Cc2ccc3c(c2)OCO3)CC1 | -0.196 | 5.33 | -1.81 | 2.43 | -7.43 | 3.55 | 3.48 | 12 | -21.4 | 3.68 | 10.3 | -7.19
13 | CN1CCN(Cc2ccoc2)Cc2cccnc21 | -4.57 | -14.3 | 3.07 | -3.94 | -5.16 | 4.45 | -0.265 | 0.714 | -8.68 | 5.79 | -15.4 | 3.94
14 | O=C1CC2(CCCNC2)C(=O)N1Cc1ccccc1 (stereo not drawn) | -1.32 | -16.9 | 1.23 | -1.16 | -6.57 | 0.457 | 16.4 | 15 | 2.48 | 2.9 | 0 | -9.23
15 | CN1CCC2(CC1)C(=O)N(CC1CC1)c1ccccc12 | -2.83 | 9.09 | -2.3 | -0.296 | -1.69 | 3.65 | 1.12 | 2.83 | 4.66 | -0.966 | 0 | -9.03
16 | COc1ccc(C(=O)C2CCCN(CCCn3cccn3)C2)c(OC)c1 (stereo not drawn) | -4.85 | 5.41 | -0.805 | 13.1 | 7.27 | 25.5 | 7.71 | 3.33 | -4.88 | 6.92 | 17.1 | 77.1
17 | NCC1[C@H]2CN(CCc3ccccc3)C[C@@H]12 (stereo partly drawn) | -7.01 | 14.3 | 2.14 | -1.73 | -4.5 | -1.37 | 11.1 | 15.4 | -0.684 | 6.76 | 0 | -10.2
18 | Cc1cccc(CN2CC[C@H]3[C@H]2CCN3Cc2cnn(C)c2)n1 | -6.02 | 3.9 | -3.89 | 2.88 | 0.75 | -0.457 | -2.15 | 34 | -8.6 | -1.93 | -10 | 1.01
19 | C[C@@H]1CN(Cc2ccsc2)C[C@]12CCN(Cc1cccnc1)C2=O | -4.41 | 1.3 | -1.62 | 1.42 | -1.69 | 1.37 | -4.03 | 25.2 | -6.36 | 0 | -10 | -0.115
20 | CCn1cc(NC(=O)NC2CCCc3c2cnn3CCO)cn1 (stereo not drawn) |  |  | -3.64 |  |  |  |  |  |  |  |  | 
